Hits are enriched below; roughly 11% of the tested compounds scored in any of these assays.
Pf growth 48h = P. falciparum growth inhibition at 48 hours (one generation); P. falciparum luciferase growth in erythrocytes, 48 h; 310,000 tested, 5.9% active; Potency, µM (series often up to 28.7 µM), without a hit: top-dose activity change, negative = inhibition, usual class: inhibitors
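Firefly luciferase activity from engineered P. falciparum reports growth; inhibitors lower the luminescent signal. Cultures contained 2% hematocrit erythrocytes at 0.1% final parasitemia.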
AMA1-RON2 inh = AMA1-RON2 (P. falciparum) interaction inhibition; Potency, µM (titrated, usually from 58.2 µM), without a hit: top-dose activity change, negative = inhibition, usual class: inhibitors; 360,000 tested, 0.2% active; AID 720542; AlphaScreen AMA1-biotinylated RON2 peptide binding;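 further: 0% = vehicle wells and -100% = peptide control; nearly all actives have a fitted effect of over 45% in size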
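AMA1 (3D7) with his tag at 25 nM final met compounds first, then biotinylated RON2 peptide at 25 nM; detection used donor plus acceptor beads, 10 µg/mL apiece, read by AlphaScreen after 30 min at room temperature.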
Pf growth 96h = inhibits malaria parasite growth, 96 h. P. falciparum luciferase reporter growth, 96 h. Potency, µM (series often up to 28.7 µM), without a hit: at the top dose activity change, negative = inhibition, actives largely listed as inhibitors. 320,000 tested, 6.9% active
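P. falciparum expressing integrated firefly luciferase, in erythrocytes at 2% hematocrit, 0.05% parasitemia, incubated with compounds 96 h at 37 C, 5% CO2. Growth inhibition read as loss of luminescence; two-generation exposure targets delayed-death apicoplast inhibitors.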
HCV inhibitor = inhibitors of hepatitis C virus infection. Potency, µM (top dose mostly 41.8 µM), inactives show at the highest dose activity change, negative = inhibition, usual class: inhibitors. AID 651820. Huh7.5.1 HCVcc-Cre infection, luciferase reporter, 44 h. 340,000 tested, 3.4% active
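Infectious HCV cell culture screen: compound-treated cells (1,000/well, pre-plated 4 h) are infected with HCVcc-Cre at roughly 0.5 moi and grown 44 h. Infection is quantified by luciferase signal after 15 min substrate incubation at room temperature.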
* marks the source's active call; other numbers are inactive results. The call rests on the fitted dose curve; in most records, active means well fitted curve in the direction sought with a large enough effect; inconclusive means small, poorly fitted or top-dose-only effect, or another doubt; inactive means no such curve, though single readings can be large; an effect the other way counts as inactive or inconclusive. Unless noted, on the % scale 0 is the no-effect control and ±100 the full control effect; potency means the concentration at half of the fitted maximal effect.

Results for COCc1ccc(C(=O)N(C)C2CCCN(Cc3ccccc3F)C2)o1 (stereo not given) ?
Pf growth 48h: inconclusive; AMA1-RON2 inh: -3.1%; Pf growth 96h: 2.94µM*; HCV inhibitor: -29.7%

Results for Cc1ccc(C2C(C(=O)c3sc(C)nc3C)=C(O)C(=O)N2CCN(C)C)o1 (stereo not given) ?
Pf growth 48h: 9.2%; AMA1-RON2 inh: 8.4%; Pf growth 96h: 5.86µM*; HCV inhibitor: 8.2%

How did COCCn1cnc2c(c1=O)c1nc3ccccc3nc1n2/N=C/c1ccc(OC)c(OC)c1 do in these assays?
Pf growth 48h: 1.65µM*; AMA1-RON2 inh: 16.0%; Pf growth 96h: 2.62µM*; HCV inhibitor: -9.7%

How did Cc1cccc(C)c1OCC(O)CN1CCc2ccccc2C1 (stereo not given) do in these assays?
AMA1-RON2 inh: -12.4%; HCV inhibitor: 12.6µM*

Results for Cc1c(C(=O)O)oc2c(F)cccc12 ?
Pf growth 48h: 16.1%; AMA1-RON2 inh: 0.8%; Pf growth 96h: inactive; HCV inhibitor: -16.2%

What do the screens show for `COc1cc(-c2nnc(SCC(=O)N3CCCC3)o2)cc(OC)c1OC`?
Pf growth 48h: inconclusive; AMA1-RON2 inh: 2.3%; Pf growth 96h: 56.9%; HCV inhibitor: -4.5%

What do the screens show for `CN(CC1CCOCC1)C(=O)CC1C(=O)NCCN1C/C=C/c1ccccc1` (stereo not given)?
Pf growth 48h: 5.8%; AMA1-RON2 inh: 0.6%; Pf growth 96h: 4.65µM*; HCV inhibitor: 6.5%

What do the screens show for `COCCNC(=O)c1cccc(OC2CCN(Cc3ccc(OC(F)F)cc3)CC2)c1`?
Pf growth 48h: -2.6%; AMA1-RON2 inh: -7.6%; Pf growth 96h: 0.0%; HCV inhibitor: 7.08µM*

Results for CN1CCN(C(c2ccc(F)cc2)c2ccc3cccnc3c2O)CC1 (stereo not given) ?
AMA1-RON2 inh: 44.2%; HCV inhibitor: 10.2%

Results for CCOC(=O)c1cnc2ccc(Cl)cc2c1NCCN(C)C ?
Pf growth 48h: inconclusive; AMA1-RON2 inh: 4.2%; Pf growth 96h: 4.65µM*; HCV inhibitor: 4.3%

Results for N#Cc1c([N+](=O)[O-])cc([N+](=O)[O-])cc1S(=O)(=O)Cc1ccccc1 ?
Pf growth 48h: -10.4%; AMA1-RON2 inh: -20.6%; Pf growth 96h: -3.9%; HCV inhibitor: 10µM*

What do the screens show for `COc1cc(CNCc2ccccn2)ccc1OCc1c(Cl)cccc1Cl`?
Pf growth 48h: inconclusive; AMA1-RON2 inh: 6.2%; Pf growth 96h: inconclusive; HCV inhibitor: 11.2µM*

What do the screens show for `COc1ccc(N2C(=O)CN(Cc3ccc(OC)c(OC)c3)C2=S)cc1`?
Pf growth 48h: -8.7%; AMA1-RON2 inh: -2.8%; Pf growth 96h: inconclusive; HCV inhibitor: inconclusive

How did CCCc1c(C(=O)N/N=C/c2cccc(OCc3ccc(F)cc3)c2)nnn1-c1nonc1N do in these assays?
Pf growth 48h: 0.2%; AMA1-RON2 inh: 14.4%; Pf growth 96h: 2.7%; HCV inhibitor: 17.0%

How did CC1CCCC(NC(=O)C2CCCN2S(=O)(=O)c2cccc3nsnc23)C1C (stereo not given) do in these assays?
AMA1-RON2 inh: -1.9%; Pf growth 96h: 5.3%; HCV inhibitor: inconclusive

How did CCCCCCCC/C=C\CCCCCCCC(=O)NCCc1ccc(O)c(O)c1 do in these assays?
Pf growth 48h: 10.4µM*; AMA1-RON2 inh: -3.7%; Pf growth 96h: inconclusive; HCV inhibitor: inconclusive

How did c1ccc(Cn2nnc3c(NCC4CCCO4)ncnc32)cc1 (stereo not given) do in these assays?
Pf growth 48h: 42.4%; AMA1-RON2 inh: 2.8%; Pf growth 96h: 11.7µM*; HCV inhibitor: -20.5%

How did COc1ccc(NC(=O)CN2C(=O)NC3(CCCc4ccccc43)C2=O)c(OC)c1 (stereo not given) do in these assays?
AMA1-RON2 inh: -1.9%; HCV inhibitor: -3.0%

What do the screens show for `CCC(C)NC(=O)c1ccc2nc(-c3ccc(OC)c(OC)c3)c(-c3ccc(OC)c(OC)c3)nc2c1` (stereo not given)?
Pf growth 48h: 2.94µM*; AMA1-RON2 inh: 0.0%; Pf growth 96h: 13.1µM*; HCV inhibitor: -3.5%

What do the screens show for `CCC(NS(=O)(=O)c1ccc(OC)cc1)C(=O)NCCc1ccccc1` (stereo not given)?
Pf growth 48h: inconclusive; AMA1-RON2 inh: 13.0%; Pf growth 96h: inconclusive; HCV inhibitor: -10.5%

Results for COc1ccc(S(=O)(=O)Nc2ccc(-n3cnnn3)cc2)cc1[N+](=O)[O-] ?
Pf growth 48h: -13.9%; AMA1-RON2 inh: -5.3%; Pf growth 96h: inconclusive; HCV inhibitor: -8.5%

Results for CCN(CC)S(=O)(=O)c1cccc(C(=O)Nc2nnc(C)s2)c1 ?
Pf growth 48h: 29.5%; AMA1-RON2 inh: 22.9%; Pf growth 96h: 308.3%; HCV inhibitor: -12.7%

Results for C/C(=N\NC(=O)c1cc(C(C)(C)C)[nH]n1)C12CC3CC(CC(C3)C1)C2 ?
Pf growth 48h: 2.62µM*; AMA1-RON2 inh: 71.9%; Pf growth 96h: 51.4%; HCV inhibitor: 6.4%

Results for Brc1ccc(-c2csc(N3CCC(c4ccccc4)C3)n2)cc1 (stereo not given) ?
Pf growth 48h: 31.2%; AMA1-RON2 inh: 14.0%; Pf growth 96h: 8.28µM*; HCV inhibitor: inconclusive

How did Cc1cc2c(cc1C)C(c1ccsc1)CC(=O)N2 (stereo not given) do in these assays?
Pf growth 48h: 94.7%; AMA1-RON2 inh: 9.4%; Pf growth 96h: 4.65µM*; HCV inhibitor: 22.4%

How did CCOC(=O)N(C)S(=O)(=O)c1ccccc1[N+](=O)[O-] do in these assays?
Pf growth 48h: -4.9%; AMA1-RON2 inh: 0.3%; Pf growth 96h: 12.6%; HCV inhibitor: 13.8%

Results for COc1ccc(CCn2c(=N)c(S(=O)(=O)c3ccc(C)cc3)cc3c(=O)n4ccccc4nc32)cc1 ?
Pf growth 48h: 5.22µM*; AMA1-RON2 inh: 16.0%; Pf growth 96h: 3.7µM*; HCV inhibitor: -29.7%

How did O=C(c1ccc2c(=O)n(Cc3ccco3)c(=S)[nH]c2c1)N1CCN(c2ccccc2)CC1 do in these assays?
Pf growth 48h: 6.6%; AMA1-RON2 inh: -6.5%; Pf growth 96h: 11.7µM*; HCV inhibitor: inconclusive

What do the screens show for `COc1ccc(N(C)S(=O)(=O)c2cccc(C(=O)Nc3cccc(C(=O)NC4CC4)c3)c2)cc1`?
Pf growth 48h: 5.22µM*; AMA1-RON2 inh: -2.7%; Pf growth 96h: 14.7µM*; HCV inhibitor: 14.1µM*

How did Cn1cc(CNCc2cn[nH]c2-c2ccc(F)cc2)c(-c2ccc3c(c2)OCCO3)n1 do in these assays?
Pf growth 48h: 14.9%; AMA1-RON2 inh: -1.3%; Pf growth 96h: -4.6%; HCV inhibitor: 1.9%

What do the screens show for `Cc1ccc(C)c(S(=O)(=O)N2CCCC2CNC(=O)C(=O)NC2CC2)c1` (stereo not given)?
Pf growth 48h: inconclusive; AMA1-RON2 inh: 0.5%; Pf growth 96h: -0.1%; HCV inhibitor: -19.5%

Results for Cc1cc(O)c(C(C)C)cc1NC(=O)Nc1cccc2ccccc12 ?
Pf growth 48h: 10.4µM*; AMA1-RON2 inh: 10.1%; Pf growth 96h: inconclusive; HCV inhibitor: inconclusive

Results for N#Cc1ccc(NC(=O)Cn2c3[n+](c4ccc(C(F)(F)F)cc42)CCCCC3)cc1 ?
Pf growth 48h: 11.7µM*; AMA1-RON2 inh: -6.2%; Pf growth 96h: 4.65µM*; HCV inhibitor: 25.7%

Screening results from PubChem.
